Measured values: PubChem BioAssay (NCATS)
Inconclusive results are not listed. Where a call stands in place of a potency, no number is given. Values without a mark were called inactive. Activity calls are given as the source filed them. Calls follow the shape of the dose curve; as a rule, active = well fitted curve in the direction sought with a large enough effect; inconclusive = small, poorly fitted or top-dose-only effect, or another doubt; inactive = no such curve, though single readings can be large; an effect the other way counts as inactive or inconclusive.

Experiments:
[1] = biological target: Rap guanine nucleotide exchange factor 3 (Homo sapiens) (UniProt O95398); assay: Confirmatory qHTS for agonist of cAMP-regulated guanine nucleotide exchange factor 3 (EPAC1) (AID 1645881); conditions: EPAC1 Rap1B BODIPY-GDP exchange fluorescence; series mostly up to 154 µM;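 also: EPAC1 catalysed release of BODIPY-GDP from Rap1B seen as fluorescence loss; nearly all actives have a fitted effect of over 75% in size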
Chain of Rap guanine nucleotide exchange factor 3 (Homo sapiens) (O95398 whole entry, looked up): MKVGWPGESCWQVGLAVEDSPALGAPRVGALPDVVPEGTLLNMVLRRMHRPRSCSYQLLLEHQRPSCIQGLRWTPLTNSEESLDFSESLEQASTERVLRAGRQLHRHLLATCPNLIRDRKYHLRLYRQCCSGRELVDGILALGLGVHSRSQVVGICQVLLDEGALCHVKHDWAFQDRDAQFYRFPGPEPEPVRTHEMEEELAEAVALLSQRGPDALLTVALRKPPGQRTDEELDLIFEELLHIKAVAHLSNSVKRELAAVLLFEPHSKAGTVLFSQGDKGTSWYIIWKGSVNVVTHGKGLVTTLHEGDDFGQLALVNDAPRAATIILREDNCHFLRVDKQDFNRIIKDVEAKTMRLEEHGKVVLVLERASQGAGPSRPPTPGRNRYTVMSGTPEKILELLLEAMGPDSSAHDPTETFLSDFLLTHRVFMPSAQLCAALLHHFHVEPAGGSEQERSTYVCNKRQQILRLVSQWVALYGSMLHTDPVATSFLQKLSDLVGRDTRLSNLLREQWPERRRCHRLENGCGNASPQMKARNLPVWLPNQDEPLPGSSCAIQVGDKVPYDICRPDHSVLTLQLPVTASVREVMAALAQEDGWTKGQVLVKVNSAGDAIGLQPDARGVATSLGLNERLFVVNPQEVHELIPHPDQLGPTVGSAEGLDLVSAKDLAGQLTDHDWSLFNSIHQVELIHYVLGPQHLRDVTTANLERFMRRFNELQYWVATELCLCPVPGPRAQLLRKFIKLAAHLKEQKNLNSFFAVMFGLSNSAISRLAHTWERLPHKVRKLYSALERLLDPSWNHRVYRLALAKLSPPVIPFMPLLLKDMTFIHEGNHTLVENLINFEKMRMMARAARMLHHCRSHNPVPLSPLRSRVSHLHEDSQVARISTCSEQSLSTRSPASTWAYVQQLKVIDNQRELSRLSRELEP

[2] = biological target: Rap guanine nucleotide exchange factor 4 (Homo sapiens) (UniProt Q8WZA2); assay: Confirmatory qHTS for agonist of cAMP-regulated guanine nucleotide exchange factor 4 (EPAC2) (AID 1645884); conditions: EPAC2 GEF activity, Rap1B-BODIPY-GDP fluorescence; series mostly up to 154 µM;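 also: nucleotide exchange releases bodipy-GDP from Rap1 and this lowers its fluorescence; nearly all actives have a fitted effect of over 65% in size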
Chain of Rap guanine nucleotide exchange factor 4 (Homo sapiens) (Q8WZA2 whole entry, looked up): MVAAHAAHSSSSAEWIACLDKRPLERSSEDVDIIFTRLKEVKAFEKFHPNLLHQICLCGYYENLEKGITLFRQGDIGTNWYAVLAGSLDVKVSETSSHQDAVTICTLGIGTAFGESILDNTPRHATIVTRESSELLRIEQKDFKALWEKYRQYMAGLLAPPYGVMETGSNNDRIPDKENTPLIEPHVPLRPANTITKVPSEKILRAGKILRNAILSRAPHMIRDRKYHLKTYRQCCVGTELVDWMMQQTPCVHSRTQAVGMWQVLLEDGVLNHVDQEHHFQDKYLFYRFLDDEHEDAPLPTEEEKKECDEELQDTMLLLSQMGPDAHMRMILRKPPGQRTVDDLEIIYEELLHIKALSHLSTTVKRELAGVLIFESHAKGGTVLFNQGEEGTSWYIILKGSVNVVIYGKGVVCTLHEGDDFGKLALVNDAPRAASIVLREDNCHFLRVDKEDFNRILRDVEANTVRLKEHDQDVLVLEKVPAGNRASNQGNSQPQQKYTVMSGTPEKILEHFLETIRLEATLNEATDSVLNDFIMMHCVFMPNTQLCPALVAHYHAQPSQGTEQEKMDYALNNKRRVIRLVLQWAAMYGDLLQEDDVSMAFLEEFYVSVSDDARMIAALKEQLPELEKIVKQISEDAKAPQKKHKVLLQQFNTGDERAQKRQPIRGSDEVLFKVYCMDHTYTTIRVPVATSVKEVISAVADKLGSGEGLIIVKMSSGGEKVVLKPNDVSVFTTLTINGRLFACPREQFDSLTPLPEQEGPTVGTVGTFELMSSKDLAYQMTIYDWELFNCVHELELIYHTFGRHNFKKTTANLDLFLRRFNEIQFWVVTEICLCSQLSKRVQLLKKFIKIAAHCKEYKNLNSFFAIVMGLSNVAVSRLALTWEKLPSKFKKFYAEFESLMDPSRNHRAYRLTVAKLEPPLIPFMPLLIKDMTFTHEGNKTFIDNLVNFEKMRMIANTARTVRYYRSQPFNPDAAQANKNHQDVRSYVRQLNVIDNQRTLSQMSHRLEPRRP

[3] = biological target: Rap guanine nucleotide exchange factor 4 (Homo sapiens) (UniProt Q8WZA2); assay: Confirmatory qHTS for antagonist of cAMP-regulated guanine nucleotide exchange factor 4 (EPAC2) (AID 1645885); conditions: EPAC2 Rap1B-BODIPY-GDP exchange fluorescence, biochemical; series mostly up to 12.7 µM; also: nearly all actives have a fitted effect of over 25% in size; also: potency is read from the fitted curve at half-maximal effect
[4] = biological target: Rap guanine nucleotide exchange factor 3 (Homo sapiens) (UniProt O95398); assay: Counterscreen qHTS for antagonist of cAMP-regulated guanine nucleotide exchange factor 3 (EPAC1) (AID 1645888); conditions: Rap1B-BODIPY-GDP nucleotide exchange, fluorescence; series mostly up to 154 µM;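 also: fluorescence loss as bound BODIPY-GDP is released from Rap1B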
How it was run: (§1)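 Rap1B-BODIPY-GDP 250 nM + GDP 50 uM; cpds 7-pt, final 9.74 nM–152 uM (activator mode) or from 7.32 nM upwards (inhibitor mode); RT; FI 480/540 nm at 5 and 30 min, then ± cAMP, reread.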

[5] = biological target: Rap guanine nucleotide exchange factor 3 (Homo sapiens) (UniProt O95398); assay: Counterscreen qHTS for agonist of cAMP-regulated guanine nucleotide exchange factor 3 (EPAC1) (AID 1645889); conditions: EPAC1 Rap1B-BODIPY-GDP exchange, fluorescence; series mostly up to 154 µM; also: nearly all actives have a fitted effect of over 40% in size
How it was run: as §1

SMILES | Potency [1] | Potency [2] | Potency [3] | Potency [4] | Potency [5] | activation [2] | activity change, negative = inhibition [4] | activation [5]
CCOc1ccccc1Cn1c(=O)oc2ccc(C)cc21 | inactive | inactive | inactive | inactive | inactive | – | – | –
COc1cc(/C=C2/SC(=S)N(CC(=O)O)C2=O)ccc1OC(=O)c1cccs1 | inactive | inactive | inactive | inactive | inactive | – | – | –
Nc1ccc(C(=O)N/N=C/c2cn(Cc3ccccc3F)c3ccccc23)cc1 | inactive | – | inactive | – | – | 7.25% [at 17.1 µM, percent relative to cAMP agonist control] | 31.2% [at 30.8 µM] | 39.9% [at 30.8 µM]
CCC(C(=O)O)N1C(=O)/C(=C/C(C)=C/c2ccccc2)SC1=S (stereo not given) | inactive | inactive | 75.7 µM (active) | inactive | inactive | – | – | –
COc1ccc(C(CCN(Cc2ccc(OC)c(OC)c2)C(C)=O)C(C)C)cc1 (stereo not given) | inactive | inactive | inactive | inactive | inactive | – | – | –
NNc1cccc(C=Cc2ccccc2)cc1=O | inactive | – | inactive | – | – | 0.393% [at 17.1 µM, percent relative to cAMP agonist control] | -9.39% [at 30.8 µM] | 27.5% [at 30.8 µM]
CC(C)(C)c1ccc(Cn2nnc3c(=O)[nH]c(C4CCN(C(=O)Cc5cccs5)CC4)nc32)cc1 | inactive | inactive | inactive | inactive | inactive | – | – | –
COc1ccc(-c2csc(C(C)(O)c3ccccc3)n2)cc1 (stereo not given) | inactive | – | inactive | – | – | 5.7% [at 17.1 µM, percent relative to cAMP agonist control] | 8.72% [at 30.8 µM] | 23.4% [at 30.8 µM]
Cc1ccc(-c2ccc(CN3C(CC(C)C)C(=O)N(Cc4cn(CCC5OCCO5)nn4)CCS3(=O)=O)cc2)cc1 (stereo not given) | inactive | inactive | inactive | inactive | inactive | – | – | –
COc1ccc(CCn2c(=N)c(C(=O)NC3CCCCC3)cc3c(=O)n4ccccc4nc32)cc1 | inactive | inactive | inactive | inactive | inactive | – | – | –
O=C(O)CN1C(=O)/C(=C\c2cc([N+](=O)[O-])ccc2OCc2ccccc2Cl)SC1=S | inactive | – | inactive | – | – | 2.47% [at 17.1 µM, percent relative to cAMP agonist control] | -20.4% [at 30.8 µM] | 29.5% [at 30.8 µM]
CCOC(=O)C1=C(C)N=c2sc(=Cc3cc(Cl)c(OCC(=O)O)c(Cl)c3)c(=O)n2C1c1cccc(OC)c1 (stereo not given) | inactive | inactive | inactive | inactive | inactive | – | – | –
Fc1ccc(-c2nc3ccc(Br)cn3c2Cc2cccc(F)c2)cc1 | inactive | inactive | inactive | inactive | inactive | – | – | –
CCOc1cc(/C=C/C(=O)OCC(=O)NCc2ccco2)cc(Cl)c1OC | inactive | inactive | inactive | inactive | inactive | – | – | –
COC(=O)c1ccc(-c2ccc(/C=N/N3C(=O)C4C5C=CC(C6CC56)C4C3=O)o2)cc1 (stereo not given) | inactive | – | inactive | – | – | 1.41% [at 17.1 µM, percent relative to cAMP agonist control] | -3.98% [at 30.8 µM] | 7.8% [at 30.8 µM]
CCCCCC(=O)Nc1cccc(C2=NOC3(C2)C[C@@H](C(N)=O)N(C(=O)CC(c2ccccc2)c2ccccc2)C3)c1 (stereo not given in full) | inactive | – | inactive | – | – | 9.87% [at 17.1 µM, percent relative to cAMP agonist control] | -21.4% [at 30.8 µM] | 34.5% [at 30.8 µM]
Cc1ccc(CN(C(=O)COc2cc(C)c(Cl)c(C)c2)c2ccccn2)o1 | inactive | inactive | inactive | inactive | inactive | – | – | –
CCOC(=O)N1CCC(Nc2nc3ccccc3n3cnnc23)CC1 | inactive | – | inactive | – | – | 3.86% [at 17.1 µM, percent relative to cAMP agonist control] | -12.2% [at 30.8 µM] | 4.26% [at 30.8 µM]
CCc1ccc(C=C2SC(=S)N(CCCC(=O)Nc3ccc(C(=O)O)cc3)C2=O)cc1 | inactive | inactive | inactive | inactive | inactive | – | – | –
CCOc1cccc(C(=O)Nc2ccc3oc(Cc4ccc(Cl)cc4)nc3c2)c1 | inactive | – | inactive | – | – | 0% [at 17.1 µM, percent relative to cAMP agonist control] | -8.02% [at 30.8 µM] | 18.7% [at 30.8 µM]
CC(C)C[C@H]1COCCS(=O)(=O)N1Cc1cccc(Cl)c1 | inactive | – | inactive | – | – | 5.51% [at 17.1 µM, percent relative to cAMP agonist control] | -14.3% [at 30.8 µM] | 2.08% [at 30.8 µM]

SMILES | Potency [1] | Potency [2] | Potency [3] | Potency [4] | Potency [5] | activation [2] | activity change, negative = inhibition [4] | activation [5]
O=c1c2ccccc2nc(/C=C/c2cccnc2)n1Cc1ccccc1 | inactive | – | inactive | – | – | 2.62% [at 17.1 µM, percent relative to cAMP agonist control] | -16.6% [at 30.8 µM] | 22.2% [at 30.8 µM]
O=C(O)CN1C(=O)/C(=C\C(Br)=C\c2ccccc2)SC1=S | inactive | – | inactive | – | – | 6.32% [at 17.1 µM, percent relative to cAMP agonist control] | 0.657% [at 30.8 µM] | 8.49% [at 30.8 µM]
O=C(O)c1ccc(N/N=C/c2cn(Cc3ccccc3F)c3ccccc23)cc1 | inactive | inactive | inactive | inactive | inactive | – | – | –
COc1ccc2[nH]cc(S(=O)(=O)c3ccc(C)cc3)c2c1 | inactive | inactive | 21.3 µM (active) | inactive | inactive | – | – | –
COc1cc(/C=C2/SC(=O)NC2=O)ccc1OCc1ccccc1 | inactive | inactive | inactive | inactive | inactive | – | – | –
CCc1cccc(NC(=O)COC(=O)/C=C/c2cccs2)c1 | inactive | inactive | inactive | inactive | inactive | – | – | –
O=[N+]([O-])c1ccc(-n2nnnc2-c2ccccc2)c([N+](=O)[O-])c1 | inactive | inactive | inactive | inactive | inactive | – | – | –
NS(=O)(=O)c1ccc(Nc2nc(-c3cccc([N+](=O)[O-])c3)cs2)cc1 | inactive | – | inactive | – | – | 3.15% [at 17.1 µM, percent relative to cAMP agonist control] | -4.36% [at 30.8 µM] | 15.6% [at 30.8 µM]
CCCC(=O)Oc1c(S(=O)(=O)c2ccc(C)cc2)c(C)nn1C(C)(C)C | inactive | – | inactive | – | – | 12.6% [at 17.1 µM, percent relative to cAMP agonist control] | -10.7% [at 30.8 µM] | 5.13% [at 30.8 µM]
N#CCC(=O)Nc1ccc(C(=O)OCC(=O)Nc2ccc3ccccc3c2)cc1 | inactive | inactive | inactive | inactive | inactive | – | – | –
CCc1ccc(OCC2c3cc(OC)c(OC)cc3CCN2C(C)=O)cc1 (stereo not given) | inactive | inactive | 42.6 µM (active) | inactive | inactive | – | – | –
O=C(NCCc1c[nH]c2ccccc12)C(=O)Nc1cc2c3c(c1)CC(=O)N3CCC2 | inactive | inactive | inactive | inactive | inactive | – | – | –
CC(C)c1ccc(S(=O)(=O)Nc2ccc3c(c2)OCO3)cc1 | inactive | inactive | inactive | inactive | inactive | – | – | –
O=C(Cc1ccc(Cl)cc1)Nc1cccc(C(=O)Nc2ccccc2C(=O)O)c1 | inactive | – | inactive | – | – | 8.25% [at 17.1 µM, percent relative to cAMP agonist control] | -15.6% [at 30.8 µM] | 2.92% [at 30.8 µM]
O=C(C=Cc1ccccc1)c1c[nH]c2ccccc2c1=O | inactive | – | inactive | – | – | 5.37% [at 17.1 µM, percent relative to cAMP agonist control] | -25.8% [at 30.8 µM] | 9.21% [at 30.8 µM]
COc1ccc(S(=O)(=O)Nc2ccc3cn[nH]c3c2)cc1C | inactive | inactive | 67.5 µM (active) | inactive | inactive | – | – | –
O=S(=O)(NCCC1=CCCCC1)c1ccc(OC(F)(F)F)cc1 | inactive | – | inactive | – | – | -1.46% [at 17.1 µM, percent relative to cAMP agonist control] | -5.33% [at 30.8 µM] | 3.2% [at 30.8 µM]
COC(=O)C1=CN(Cc2ccc(OC)c(OC)c2)C=C(C(=O)OC)C1c1ccccc1F | inactive | inactive | 23.9 µM (active) | inactive | inactive | – | – | –
CC(C)(C)c1ccc(OCc2ccc(C(=O)N/N=C/c3ccc(O)c(O)c3)cc2)cc1 | inactive | – | inactive | – | – | -9.36% [at 17.1 µM, percent relative to cAMP agonist control] | -20.9% [at 30.8 µM] | 10.5% [at 30.8 µM]
CN1CCN(C(=O)c2ccc(COc3ccc(C(C)(C)C)cc3)o2)CC1 | inactive | – | inactive | – | – | 8.37% [at 17.1 µM, percent relative to cAMP agonist control] | 8.52% [at 30.8 µM] | 9.82% [at 30.8 µM]
